In the library only some 0.43% were active in any assay of this set; here they are far more common.
GLA inh pH 4.5: qHTS Assay for Inhibitors of Human alpha-Galactosidase at pH 4.5; activity change, negative = inhibition, % at 105 µM; purified enzyme, 4-MU-alpha-Gal fluorescence, pH 4.5; AID 1467, 2008; 230,000 tested, under 10 active; Alpha-galactosidase A (Homo sapiens), P06280
Target sequence (P06280 whole entry, looked up): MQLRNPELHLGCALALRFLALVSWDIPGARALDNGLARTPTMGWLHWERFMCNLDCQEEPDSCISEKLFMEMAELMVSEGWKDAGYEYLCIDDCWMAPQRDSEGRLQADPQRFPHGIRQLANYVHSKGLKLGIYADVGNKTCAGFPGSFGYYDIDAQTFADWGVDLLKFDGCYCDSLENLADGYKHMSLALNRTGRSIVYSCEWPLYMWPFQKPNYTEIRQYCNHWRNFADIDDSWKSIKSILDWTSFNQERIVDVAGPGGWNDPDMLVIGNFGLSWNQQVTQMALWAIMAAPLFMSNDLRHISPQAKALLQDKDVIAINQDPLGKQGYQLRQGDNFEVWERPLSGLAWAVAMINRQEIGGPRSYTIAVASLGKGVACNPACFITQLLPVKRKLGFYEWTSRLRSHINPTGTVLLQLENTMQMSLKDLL
GLA spleen mod: qHTS Assay for Inhibitors and Activators of Human alpha-Galactosidase From Spleen Homogenate; Potency, µM (top dose mostly 80 µM), usual class: inhibitors; actives 0.008% (n = 240,000); human spleen homogenate, 4MU-alpha-Gal fluorescence, 40 min; Alpha-galactosidase A (Homo sapiens), P06280
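Fluorogenic readout (Ex 365/Em 440 nm) of 4-methylumbelliferone released from 1 mM 4-MU-alpha-galactoside by spleen homogenate, 40 min at 37C, pH 5.0. Data normalized to no-enzyme and enzyme controls; Hill-equation AC50 from compound titrations.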
GAA glycogen: qHTS Assay for Inhibitors and Activators of Human alpha-Glucosidase Cleavage of Glycogen | recombinant GAA, glycogen substrate, Amplex Red glucose oxidase fluorescence | Potency, µM (doses to about 76.4 µM), most hits filed as inhibitors | actives 0.38% (n = 300,000);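 note: the screen sought inhibitors and activators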
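Recombinant human enzyme (4 nM); glycogen substrate; 37 C, 40 min, pH 5.0. Readout: coupled glucose oxidase/Amplex Red fluorescence.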
aGlu spleen mod: qHTS Assay for Inhibitors and Activators of Human alpha-Glucosidase From Spleen Homogenate | human spleen homogenate, 4-MU-alpha-glucoside fluorescence | Potency, µM (doses to about 79.9 µM), actives largely listed as inhibitors | actives 0.006% (n = 240,000) | AID 2112, 2009
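AC50 values come from Hill-equation fits of concentration-response data, normalized to no-enzyme and full-activity controls. Enzyme source: 1 ug human spleen homogenate; 1 mM fluorogenic 4-MU glucoside, pH 5.0 citrate buffer, 37 C, 40 min.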
N370S GC: qHTS Assay for Inhibitors and Activators of N370S glucocerebrosidase as a Potential Chaperone Treatment of Gaucher Disease. Lysosomal acid glucosylceramidase (Homo sapiens), P04062. actives 0.092% (n = 330,000). AID 2101, 2009. Potency, µM (highest dose often 59.4 µM), actives largely listed as inhibitors. N370S GC spleen homogenate, 4MU-glucoside fluorescence
GAA inhib: qHTS Assay for Inhibitors of Human alpha-Glucosidase as a Potential Chaperone Treatment of Pompe Disease. Lysosomal alpha-glucosidase (Homo sapiens), P10253. purified human GAA, 4-MU-alpha-glucoside fluorescence. Potency, µM (titrated, usually from 76.9 µM), hits mostly inhibitors. actives 0.005% (n = 200,000)
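Activity normalized between no-enzyme (basal) and enzyme-only wells. Conditions: 4 nM human enzyme, 400 uM fluorogenic substrate, citrate/phosphate pH 5.0 with Tween-20, 20 min room temperature, compounds up to 77 uM.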
Large screens that a line does not name were inactive. Calls come from the whole dose curve; as a rule, active = well fitted curve in the direction sought with a large enough effect; inconclusive = small, poorly fitted or top-dose-only effect, or another doubt; inactive = no such curve, though single readings can be large; an effect the other way counts as inactive or inconclusive.

Nc1ccc(N2CCOCC2)c2nonc12	GAA glycogen 7µM
COc1ccc(Nc2c3c(nc4ccc(C)cc24)CCC3)cc1	N370S GC inconclusive (no result: GLA inh pH 4.5, GLA spleen mod, aGlu spleen mod, GAA inhib)
C/C(=C\C(=O)c1cccnc1)Nc1ccc(O)cc1	GAA glycogen 14µM
Cc1ccc(-c2nc(C#N)c(NCC3CCCO3)o2)cc1 (configuration not stated)	GAA glycogen inconclusive
Cc1cc(O)c(C(C)C)cc1NS(=O)(=O)c1ccccc1	GAA glycogen 9.9µM
Cc1noc(-c2ccc(N3CCCCC3C)c([N+](=O)[O-])c2)n1 (configuration not stated)	none (no result: GLA inh pH 4.5, GLA spleen mod, aGlu spleen mod, N370S GC, GAA inhib)
Cc1[nH][nH]c(=O)c1C(c1ccc(-c2ccc(Cl)c(Cl)c2)o1)c1c(C)[nH][nH]c1=O	GAA glycogen 32µM
CCOc1ccccc1N1C(=O)CC(N(O)c2ccccc2)C1=O (configuration not stated)	none
Cc1cccc(NC(=S)NNC(=O)c2nn(C)cc2Cl)c1	GAA glycogen inconclusive
COc1cccc(OCC(=O)NNC(=S)Nc2ccc(Cl)cc2Cl)c1	GAA glycogen 56µM
COc1ccc(S(=O)(=O)NNC(=O)c2cc3cc4ccccc4nc3s2)cc1	GAA glycogen 12µM, GAA inhib inconclusive
COc1ccc(C2NC3=C(CCC3)C3(C#N)C4(N=C(N)C23C#N)OCCO4)cc1 (configuration not stated)	GAA glycogen 22µM
CC1(C)CC(=O)C2=C(C1)NC1=C(C(=O)c3ccccc31)C2c1cc([N+](=O)[O-])ccc1O (configuration not stated)	N370S GC 14µM (no result: GAA inhib)
O=C(NNc1c2ccccc2nc2ccccc12)c1ccc(O)cc1O	GAA glycogen 28µM
FC(F)(F)c1cccc(NC(=S)NCc2ccccn2)c1	none
COc1ccc(C2NC3=C(CCCC3)C(C#N)(C#N)C2(C#N)C#N)cc1 (configuration not stated)	none
CS(=O)(=O)NNC(=O)c1cc2cc3ccccc3nc2s1	GAA glycogen 16µM
O=C(NN=C1C2CC3CC(C2)CC1C3)c1ccncc1	GAA glycogen inconclusive
COC(=O)C1=C(C)N(Cc2ccc(C)cc2)C(=O)/C1=C\c1cc(OC)c(OC)c(OC)c1	none
O=c1oc2ccccc2nc1/C=C(\O)c1ccc(Br)cc1	GAA glycogen inconclusive (no result: GAA inhib)
O=C(O)c1cc(NCc2cccs2)ccc1N1CCOCC1	GAA glycogen 9.9µM
CCOc1ccc(-n2c(=O)c3c(C)c(C)sc3n(CC(=O)NCCc3ccccc3)c2=O)cc1	none (no result: GLA inh pH 4.5, GLA spleen mod, aGlu spleen mod, N370S GC, GAA inhib)
COc1cc(NC(=O)N2c3ccccc3Sc3ccccc32)c(C(=O)O)cc1OC	none (no result: GLA inh pH 4.5, GLA spleen mod, GAA glycogen, aGlu spleen mod, GAA inhib)
COc1ccc(-n2sc3c(c2=S)-c2cc(OC)ccc2NC3(C)C)cc1	GAA glycogen inconclusive
C=CCN=c1scc(C)n1/N=C/c1ccc(O)c(O)c1	GAA glycogen inconclusive
CC1(C)CC(=O)C2=C(C1)NC1=C(C(=O)c3ccccc31)C2c1ccccc1 (configuration not stated)	N370S GC inconclusive
Oc1ccc(/C=N/Nc2ccnc3cc(Cl)ccc23)cc1O	GAA glycogen 45µM (no result: GAA inhib)
Cc1ccc(S(=O)(=O)Nc2cc(C)c(O)c(S(=O)(=O)c3ccc(C)cc3)c2)cc1	GAA glycogen 11µM
COc1ccc2oc(=O)cc(CN3CCN(c4ccccc4F)CC3)c2c1	none (no result: GLA inh pH 4.5, GLA spleen mod, aGlu spleen mod, N370S GC, GAA inhib)
CCOC(=O)[C@H](O)[C@@H](O)c1cccc([C@H](O)[C@@H](O)C(=O)OCC)c1	none (no result: GLA inh pH 4.5, GLA spleen mod, aGlu spleen mod, GAA inhib)
COC(=O)C1=C(C)N(Cc2ccc(C)cc2)C(=O)/C1=C\c1ccc(O)c(OC)c1	GAA glycogen 28µM
CC(C)C/C(O)=C/c1nc2cc(Cl)ccc2oc1=O	GAA glycogen inconclusive
COc1ccc(C(C)=O)c2c(O)cccc12	GAA glycogen 40µM
CO[C@H]1COC(=O)[C@@H](CCSC)NC(=O)C/C=C\[C@@H](C)[C@H](OC)COC(=O)[C@@H](OCc2ccccc2)/C=C\[C@@H]1C	none (no result: GLA inh pH 4.5, GAA glycogen, GAA inhib)
O=C(Nc1ccc(N2CCOCC2)c2nonc12)C1CCCC1	none
Cc1ccc(S(=O)(=O)c2cc(Nc3ccccc3)ccc2O)cc1	none (no result: GLA inh pH 4.5, GLA spleen mod, GAA glycogen, aGlu spleen mod, GAA inhib)
Oc1ccc(C2Nc3cccc4cccc(c34)N2)c(O)c1	GAA glycogen 20µM
COC(=O)c1cc(NCc2c(F)cccc2Cl)ccc1N1CCOCC1	GAA glycogen 12µM
COC(=O)N1C(/C=C/c2ccc3c(c2)OCO3)=Cc2ccccc2C1CC(C)=O (configuration not stated)	none (no result: GAA glycogen, GAA inhib)
Cc1ccc(-c2nc3ncccn3c2Nc2ccc3c(c2)OCCO3)o1	GAA glycogen 14µM
CS(=O)(=O)Cc1nc2ccccc2oc1=O	GAA glycogen 5.6µM
C/C(=C\C(=O)c1ccccc1)Nc1ccc(O)cc1	GAA glycogen 40µM
COc1ccc(NCCNc2ccc(OC)cc2)cc1	GAA glycogen 7.9µM
O=C(Nc1ccc2nc(SCC(=O)N3CCCc4ccccc43)sc2c1)c1cccc(Cl)c1	none (no result: GLA inh pH 4.5, GLA spleen mod, aGlu spleen mod, N370S GC, GAA inhib)
CCOC(=O)C1CCCN(c2c(C(=O)c3ccc(OCC)cc3)cnc3ccccc23)C1 (configuration not stated)	GAA glycogen 11µM (no result: GLA inh pH 4.5, GLA spleen mod, aGlu spleen mod, N370S GC, GAA inhib)
Cc1c(Cl)cccc1N1C(=O)CC(N(O)c2ccccc2)C1=O (configuration not stated)	GAA glycogen 20µM
O=C(O)CC1=C(O)C(=O)N(c2ccccc2)C1c1ccccc1 (configuration not stated)	GAA glycogen inconclusive
CN(C)c1ncnc2ccc(-c3cccc(C#N)c3)cc12	none (no result: GLA inh pH 4.5, GAA glycogen, GAA inhib)
O=C(N/N=C1/C[C@@H](O)[C@@H](O)[C@@H]2[C@@H]3C(=O)N(C[C@@H]4CCCO4)C(=O)[C@H]3CC[C@@H]12)OCc1ccccc1	none (no result: GLA inh pH 4.5, GAA glycogen, GAA inhib)
